{"source": "PubChem BioAssay (NCATS)", "note": "Inconclusive results are not listed. A number with no mark means an inactive call. The source made the active and inactive calls. Calls come from the whole dose curve; as a rule, active = well fitted cell-killing curve with a large enough effect; inconclusive = small, poorly fitted or top-dose-only effect; inactive = flat fitted curve, though single readings scatter.", "data": [{"assay": "Cell Viability - Renal Proximal Tubule (AID 545); note: nearly all actives have a fitted effect of over 40% in size; note: potency is the fitted concentration of half-maximal effect;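 for activity change, negative = cytotoxicity: 0% = DMSO only and -100% = 100 µM tamoxifen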", "details": "renal proximal tubule cells viability, primary cells of rat origin; activity change, negative = cytotoxicity: at 91.7 µM (top of the series)", "description": "NIH Chemical Genomics Center [NCGC]\nNIH Molecular Libraries Screening Centers Network [MLSCN]\nNational Institutes of Environmental Health Sciences [NIEHS]\nNational Toxicology Program [NTP]\nWe have developed a 1536-well cell-based assay for quantitative high throughput screening (qHTS) against a number of cell lines to determine in vitro cytotoxicity of small molecules. This particular assay uses the renal proximal tubule cells which are derived from normal kidney cells freshly isolated from rat.\nNCGC Assay Protocol Summary:\nThe CellTiter-Glo luminescent cell viability assay (Promega) is a homogeneous method to measure the number of viable cells in culture. The end point readout of this assay is based on quantitation of intracellular ATP, an indicator of metabolic activity, using the luciferase reaction. Luciferase catalyzes the oxidation of beetle Luciferin to oxyluciferin and light in the presence of ATP. The luminescent signal is proportional to amount of ATP present.\nUsing the CellTiter-Glo luminescent cell viability assay, the amount of cellular ATP was measured in the renal proximal tubule cells with complete culture medium following compound treatment for 40 hours. The assay was performed in opaque white Kalypsys 1536-well plates. In the screen, tamoxifen and doxorubicin were used as positive controls. Library compounds were measured for their ability to cause acute toxicity in the cell line, as reflected by a decrease in intracellular ATP levels, in a concentration-dependent manner. […] AC50 values were determined from concentration-response data modeled with the standard Hill equation.\nqHTS protocol for CellTiter Glo renal proximal tubule cell assay\n[Step] [Parameter] [Value] [Description]\n1. Reagent; 5 uL; 1000 renal proximal tubule cells/well\n2. Time; 5 hr; 37 °C incubation\n4. Controls; 23 nL; Tamoxifen 0.34 uM to 100 uM & Doxorubicin 0.02 nM to 100 uM\n5. Time; 40 hr; 37 °C incubation\n6. Reagent; 5 uL; CellTiter Glo reagent\n7. Time; 20 min; Room Temperature\n8. Detection; Luminescence; Viewlux plate reader\nKeywords: cell viability, cytotoxicity, renal proximal tubule cells, luminescence, NTPHTS, NTPHTS_NCGC, NIEHS, EPA, DSSTox, MLSMR, MLSCN, NIH Roadmap, qHTS, NCGC", "values": [{"compound": "C[C@@H]1CC2(OC(O)[C@]3(C)O[C@H]23)O[C@H]2C[C@@]3(C)[C@@H]4CC[C@H]5C(C)(C)C(O[C@@H]6OC[C@@H](O)[C@H](O)[C@H]6O)CC[C@@]56C[C@@]46CC[C@]3(C)[C@@H]12", "note": "(stereo not given in full)", "Potency": "31.6 µM (active)"}, {"compound": "c1ccc2c(c1)ccc1ccccc12", "activity change, negative = cytotoxicity": "-11.6%"}, {"compound": "C[Si](C)(C)Cl", "activity change, negative = cytotoxicity": "2.44%"}, {"compound": "COc1ccc(C(=O)Nc2ccccc2)cc1[N+](=O)[O-]", "activity change, negative = cytotoxicity": "-18.7%"}, {"compound": "Cc1c(N)cccc1Cl", "activity change, negative = cytotoxicity": "-4.64%"}, {"compound": "O=CC(=O)c1ccccc1", "activity change, negative = cytotoxicity": "-16.8%"}, {"compound": "CCCCC(CC)COP(=O)(OCC(CC)CCCC)OCC(CC)CCCC", "note": "(stereo not given)", "activity change, negative = cytotoxicity": "-8.55%"}, {"compound": "CC(=O)OCc1ccc2c(c1)OCO2", "activity change, negative = cytotoxicity": "-26.8%"}, {"compound": "Brc1ccc(-c2ccccc2)cc1", "activity change, negative = cytotoxicity": "4.66%"}, {"compound": "COc1cc(-c2ccc(N=C=O)c(OC)c2)ccc1N=C=O", "activity change, negative = cytotoxicity": "-18.4%"}, {"compound": "Oc1ccc(O)c2c(O)cccc12", "activity change, negative = cytotoxicity": "-2.87%"}, {"compound": "Cc1ccc(C(=O)O)cc1[N+](=O)[O-]", "activity change, negative = cytotoxicity": "-11.5%"}, {"compound": "CCc1ccc(C(c2ccc(CC)cc2)C(Cl)Cl)cc1", "activity change, negative = cytotoxicity": "-23.4%"}, {"compound": "CC(C)S", "activity change, negative = cytotoxicity": "4.45%"}, {"compound": "CN(C)c1ccc(Cc2ccc(N(C)C)cc2)cc1", "activity change, negative = cytotoxicity": "-15.4%"}, {"compound": "C=C(C#N)C(=O)OCC", "activity change, negative = cytotoxicity": "-6.82%"}, {"compound": "CC(=O)OC(C(=O)c1ccccc1)c1ccccc1", "note": "(stereo not given)", "activity change, negative = cytotoxicity": "-13.9%"}, {"compound": "CC/C=C/C/C=C/C/C=C/CCCCCCCC(=O)OCC", "activity change, negative = cytotoxicity": "-13.9%"}, {"compound": "C=C1CC[C@H](O)C/C1=C/C=C1\\CCC[C@]2(C)[C@@H]([C@H](C)CCCC(C)C)CC[C@@H]12", "activity change, negative = cytotoxicity": "-97.9% (active)"}, {"compound": "Oc1cc(Cl)cc(Cl)c1Cl", "activity change, negative = cytotoxicity": "-14.7%"}, {"compound": "CCCCNCC", "activity change, negative = cytotoxicity": "-9.2%"}, {"compound": "Clc1nc2ccccc2nc1Cl", "activity change, negative = cytotoxicity": "-8.49%"}, {"compound": "NC(=O)Nc1nc2ccccc2[nH]1", "activity change, negative = cytotoxicity": "-23.2%"}, {"compound": "CCOc1ccc2nc(N)sc2c1", "activity change, negative = cytotoxicity": "-8.56%"}, {"compound": "Nc1ccc(N=Nc2ccccc2)c(N)c1", "activity change, negative = cytotoxicity": "-27.5%"}, {"compound": "CCCCCCN", "activity change, negative = cytotoxicity": "-2.39%"}, {"compound": "Cc1ccc(O)c(N)c1", "activity change, negative = cytotoxicity": "-7.18%"}, {"compound": "OC1CCCCC1", "activity change, negative = cytotoxicity": "-9.02%"}, {"compound": "Cc1ccc(N)cc1[N+](=O)[O-]", "activity change, negative = cytotoxicity": "-5.23%"}, {"compound": "Brc1cc(Oc2cc(Br)c(Br)c(Br)c2Br)c(Br)c(Br)c1Br", "activity change, negative = cytotoxicity": "-14.5%"}, {"compound": "CCCCCCCCC1CO1", "note": "(stereo not given)", "activity change, negative = cytotoxicity": "-4.83%"}, {"compound": "CCNC(=S)NCC", "activity change, negative = cytotoxicity": "-1.87%"}, {"compound": "C/C(Cl)=C/CCl", "activity change, negative = cytotoxicity": "-1.16%"}, {"compound": "O=C(O)/C=C/c1ccc(/C=C/C(=O)O)cc1", "activity change, negative = cytotoxicity": "-7.16%"}, {"compound": "CCCC(=O)OC(=O)CCC", "activity change, negative = cytotoxicity": "-2.81%"}, {"compound": "O=[N+]([O-])c1ccc(F)cc1F", "activity change, negative = cytotoxicity": "-7.33%"}, {"compound": "C=CC(C)(O)CCCC(C)CCCC(C)CCCC(C)C", "note": "(stereo not given)", "activity change, negative = cytotoxicity": "-9.09%"}, {"compound": "CCCCCCCCOc1ccc(C(=O)O)cc1", "activity change, negative = cytotoxicity": "-25.3%"}, {"compound": "CCCCC(CC)COC(=O)COc1ccc(Cl)cc1Cl", "note": "(stereo not given)", "activity change, negative = cytotoxicity": "-5.18%"}, {"compound": "C=CC(=O)CC", "activity change, negative = cytotoxicity": "5.84%"}]}]}
